Bioassay records: PubChem BioAssay, several laboratories
Shown are actives, neighbours in structure and some others; about 2.2% of the full set was active somewhere.
RTF Ca sens act = increases calcium sensitivity of human cardiac regulated thin filaments; P19429+P45379; IANBD-labeled TnC RTF fluorescence at EC20 calcium; 0% EC20 calcium, 100% full calcium; activation, % at 7.2 µM; hit rate 0.24% among 340,000; AID 493008;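 active = activation above the mean over all tested compounds plus 3 SD, cut at about 30% in these data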;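 also: rise in fluorescence read as greater calcium sensitivity of cardiac thin filaments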
Myeloid diff MLP = compounds promoting myeloid differentiation; AID 624256; hit rate 1% among 360,000; calls only at 10 µM; ER-HoxA9 myeloid progenitors, lysozyme-GFP differentiation, flow cytometry;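 active = normalized GFP-positive differentiation at or above the plate's own cutoff, the solvent-only control mean plus 3 SD; inconclusive = no clear call, values can overlap the other calls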;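 also: cells exposed to compound for four days before flow analysis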
RTF Ca sens inh = cardiac RTF calcium desensitization; IANBD-labeled cardiac RTF, Ca2+ fluorescence; hit rate 0.12% among 340,000; inhibition, % at 7.15 µM;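 active = inhibition above the mean inhibition of all tested compounds plus 3 SD, cut at about 17% in these data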;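 also: assay run at fixed EC70 calcium of 1.6 mM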
CRFBP-R2 agonist = agonists of human CRF-binding protein/CRF-R2 receptor complex; AID 588473; activation, % at 13.2 µM; HEK293 CRF-R2/CRF-BP, calcium dye fluorescence (FLIPR); percent of saturating CRF peptide response; hit rate 0.46% among 350,000;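 active = activation of at least 50%, plus an integration ratio under a set limit after plate pattern correction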;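 also: plate controls were neutral control wells without compound for no effect and CRF at EC100 for full effect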
CRFBP-R2 block = CRF-BP/CRF-R2 complex antagonism. hit rate 0.59% among 350,000. AID 588475. HEK293 CRF-R2/CRF-BP, CRF-induced calcium fluorescence. inhibition, % at 11.8 µM;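 active = inhibition of the ligand-induced calcium signal above about 50% at the single tested concentration, limit read from the data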
The depositor's hits bear a star; i = inactive; ? = inconclusive; · = not tested or not shown; + = active, no number; ! = a repeat was not active.

SMILES	RTF Ca sens act	Myeloid diff MLP	RTF Ca sens inh	CRFBP-R2 agonist	CRFBP-R2 block
CCOC(=O)N1CCN(C(=O)c2c[nH]c3ccc(S(=O)(=O)N(C)c4ccccc4C)cc3c2=O)CC1	-2	i	-2	0	26
CC(=O)NC(c1ccc(F)c(F)c1)c1nc(-c2cccc(F)c2)cs1 (stereo not drawn)	·	i	·	·	·
COc1cc(NC(=S)N2CCN(C(c3ccccc3)c3ccccc3)CC2)cc(OC)c1	-4	+	-5	0	1
CCOC(=O)N1CCC(NC(=O)c2ccc3c(c2)ncn3C2CCCC2)CC1	-2	i	-3	-2	23
O=c1[nH]c2ccccc2nc1/C=C(\O)c1cccs1	61*	i	-74	224*	-195
Cc1cc(/C=C2/C(=N)N3C(=NC2=O)SN=C3S(C)(=O)=O)c(C)n1-c1ccccc1F	-2	i	14	-1	27
COc1cc(C2N(c3ccccc3)CCN2c2ccccc2)ccc1OC(C)=O	-3	i	3	1	2
N/C(=N\OC(=O)c1csnn1)c1ccc(C(F)(F)F)cc1	5	i	-5	1	0
CS(=O)(=O)c1nc(S(=O)(=O)c2ccc(Cl)cc2)c(N2CCN(CCO)CC2)s1	-1	+	-1	1	-16
O=C(O)c1ccccc1NS(=O)(=O)c1ccc2c(c1)OCCO2	4	i	-10	-1	57*
COc1ccccc1NC(=O)CCC(=O)Nc1ccccc1OC	6	i	11	-1	-10
O=C1C2=C(NC(=S)NC2c2ccc(Cl)cc2)NC(c2ccc(Cl)cc2)N1c1ccc(Cl)cc1 (stereo not drawn)	-6	+	-8	0	-79
COc1ccc(CCN(/C=C2\Sc3ccccc3C2=O)C(C)=O)cc1OC	·	+	·	0	-22
CCn1c(O)c(/C=N/N=C/c2ccccc2)c2ccc(C3=NNC(=O)CC3)cc21	36*	i	-122	48	-92
CC(=O)c1c(N2CCCCC2)nc(=S)n(Cc2ccccc2)c1C	3	i	-9	0	108*
Cc1cccc(NC(=O)CN2CCN(C(=O)CN3C(=O)NC4(CCCCC4C)C3=O)CC2)c1C (stereo not drawn)	2	i	2	-1	3
O=C(NCCC1=CCCCC1)C1CCN(C(=O)Cc2ccccc2)CC1	6	i	-5	-4	-6
O=C(O)C1=CCCNC1	1	i	0	-1	57*
CN=C1c2cc3cc(OC)ccc3n2CCN1C	5	+	-4	-1	1
CN(C)/C=N/c1cc(=O)[nH]c(=O)n1CC1CC1	8	i	-1	-1	1
COc1cc(/C=N/N(C)c2ccccc2)cc(Cl)c1O	3	i	-12	-2	53*
CCOc1ccc(S(=O)(=O)N2CCC(C(=O)N3CCCC3)CC2)cc1C	2	i	-4	0	1
O=C(Nc1cccc([N+](=O)[O-])c1)N1CCCc2ccccc21	3	i	-1	0	-4
CCCCOc1ccc(C(=O)NCC(=O)NCCCn2nc(C)cc2C)cc1	-4	i	-5	1	2
Cc1ccc(C(=O)NC(=O)OCCn2c(C)cnc2[N+](=O)[O-])cc1	7	i	1	-2	0
SMILES	RTF Ca sens act	Myeloid diff MLP	RTF Ca sens inh	CRFBP-R2 agonist	CRFBP-R2 block
CCc1noc(C)c1C(=O)N(CC)CC(=O)Nc1cc(Cl)ccc1C	1	i	-9	1	-11
C=CCN1CC2(c3ccccc3)CN(CC=C)CC(c3ccccc3)(C1)C2=O	4	i	-7	2	-22
Cc1ccc(S(=O)(=O)N2CCCc3cc(NC(=O)c4c(F)cccc4F)ccc32)cc1	-5	+	-6	3	19
Cc1ccc(O)c([C@H](CCN(C(C)C)C(C)C)c2ccccc2)c1	9	+!	0	1	-61
Cc1oc(C(C)(C)C)cc1C(=O)N1CCCC1C(=O)O (stereo not drawn)	4	+	0	1	3
Cc1cccc(C)c1-n1nnnc1C1(C)CCC(=O)N1CCc1ccc(O)cc1 (stereo not drawn)	·	i	·	·	·
CN(C)S(=O)(=O)c1cccc(NC(=O)C2CCN(S(=O)(=O)c3cccs3)CC2)c1	-7	i	1	36	-22
O=C1CCCC2=C1C(c1ccc(O)c(O)c1)Nc1ccc3ccccc3c12 (stereo not drawn)	1	i	2	0	3
COc1cc(CNc2ccc(N3CCCC3)cc2)cc(Cl)c1OC	-2	+	7	3	-23
Cc1cn(C2CC(O)C(O)C(CO)O2)c(=O)[nH]c1=O (stereo not drawn)	·	i	·	·	·
C[C@@H](NC(=O)[C@@H]1CCCN1C(=O)[C@@H]1CCCN1C(=O)c1ccccc1)c1ccccc1	·	i	·	·	·
Cc1ccc(C(=O)COC(=O)C2CCC2)cc1	63*	i	-5	-1	12
Cc1ccc(/C=C2/C(=O)N=C(N)N2C)s1	6	+	-6	0	3
COc1ccc2oc(=O)cc(CN3CCN(Cc4ccc(OC)c(OC)c4OC)CC3)c2c1	-3	i	-2	-1	10
COc1ccc(C(c2nnnn2Cc2ccccc2)N2CCN(c3ccccc3)CC2)cc1 (stereo not drawn)	2	i	1	-1	57*
O=C1NC[C@H](CCCCN2C[C@H](Cc3ccccc3)N(Cc3ccccc3)C(=O)C2=O)N(CCc2ccccc2)C1=O	·	i	·	·	·
Cc1ccc(NC(=O)/C=C/c2cccc(C(F)(F)F)c2)cc1	6	i	-5	-2	10
CC(=O)c1ccc(NS(=O)(=O)c2ccc3c(c2)CCC(=O)N3)cc1	5	i	3	0	0
CCOC(=O)c1ccc(N=Cc2nc(-c3ccccc3)oc2OC(C)=O)cc1	-2	i	-2	1	-16
CC(C)(C)n1nc2c(c1NC(=O)Cc1ccccc1)CS(=O)(=O)C2	4	i	-5	-4	55*
Cc1ccc(C(=O)C[n+]2cccc3cc(C)ccc32)cc1	11	+	-9	16	-5
COc1ccc(-c2cc(-c3nnc(COC(=O)c4ccncc4)o3)c3ccccc3n2)cc1OC	1	i	-14	-2	4
